Results on one compound are retold here after PubChem BioAssay (NCATS).

A number with no mark means an inactive call. Results filed as inconclusive are left out. The source made the active and inactive calls. Unless noted, calls come from the whole dose curve; as a rule, active = well fitted curve in either direction with a large enough effect (not every such curve was filed as active); inconclusive = small, poorly fitted or top-dose-only effect, or another doubt; inactive = flat fitted curve, though single readings scatter. A value given as a limit tells only on which side of the number the result lay.

Test [1] can be described thus: AP1 Signaling Pathway (AID 357). Note: % is set by controls: 0 for no effect and ±100 for the full control effect. As to conditions: ME-180 AP-1-bla reporter, EGF-induced, beta-lactamase ratio, 5 h; at 7.69 µM (top of the series) unless noted. The procedure, abridged: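 Read-out was the 460nm/530nm emission ratio (excitation 405nm) after CCF4 loading for 2.5 hours at room temperature. Cells carried an AP-1-driven beta-lactamase reporter, were stimulated with EC50 EGF plus compound for 5 hours, and AC50 values came from titrations.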

Test [2] concerns the target Cytochrome P450 1A2 (Homo sapiens) (UniProt P05177). Nature of the test: p450-cyp1a2 (AID 410; calls by dose curve;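 note: -100% = full effect of reference inhibitor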). An outline of the steps:
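20nM CYP1A2, 100uM Luciferin-ME (=Km), 100mM KPO4; cpd 10 min RT; +NADPH regen, 60 min RT; stop/detect 20 min; luminescence. Normalized to furafylline 57 uM = full inhibition.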

Test [3] is described as follows: NFAT Signaling Pathway (AID 444).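 Note: carbachol stimulus at about its EC50 of 1 µM final; % is set by controls: 0 for no effect and ±100 for the full control effect.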 As to conditions: Jurkat NFAT-bla M1, carbachol, beta-lactamase ratio, 5 h; at 7.69 µM (top of the series) unless noted. The procedure, abridged:
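Read-out: CCF4 FRET ratio (460 nm/530 nm) after 1 h RT dye loading, used for %activity and AC50 from titration series. Cells: Jurkat NFAT-β-lactamase/M1 line, treated with compound plus 1 uM carbachol for 5 h, 37 °C.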

A short description of test [4]: Stat Signaling Pathway (AID 446).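 Note: ME-180 cervical cancer cells given 40 pM IL-6 alongside compound; SIE-controlled beta-lactamase reporter measured as 460/530 nm FRET emission ratio; % is set by controls: 0 for no effect and ±100 for the full control effect.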 The note with it: ME-180 (cervical carcinoma) SIE beta-lactamase reporter, IL-6 stimulated, 5 h; at 7.69 µM (top of the series) unless noted. An outline of the steps: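 Compound effects on IL-6-induced STAT reporter activity were measured in ME-180 cells. After overnight culture, cells were co-treated with 40 pM IL-6 for 5 hrs before beta-lactamase substrate loading at room temperature.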

The target in test [5] is Glucocorticoid receptor (Homo sapiens) (UniProt P04150). Nature of the test: GR-GFP Redistribution (AID 450;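 active = compounds whose dose series gives a full or clear partial fitted curve of increased nuclear translocation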; note: potency is the fitted concentration of half-maximal effect). The note with it: U2OS GR-GFP nuclear translocation, laser cytometry, 2 h.
The target is the same in test [6]. The test is described as follows: GR-EFC Redistribution (AID 451; calls by dose curve; note: potency is the fitted concentration of half-maximal effect). The note with it: CHO-K1 GR-EFC translocation, beta-gal luminescence, 2 h. An outline of the steps: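 Translocation of GR-ED fusion to nuclear EA restores b-gal, read by luminescence after 1 h room-temperature detection. Engineered CHO-K1 biosensor cells, 1,000/well, exposed 2 h at 37 C to titrations up to 46 uM final.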

For test [7], the target named is Mitogen-activated protein kinase 10 (Mus musculus) (UniProt Q61831). The test is described as follows: JNK3 AlphaScreen Assay (AID 530).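 Note: kinase came from lysate of stimulated human HepG2 cells; signal reports phosphorylation of biotinylated GST-cJun 1-79 at Ser73 with 10 µM ATP; % is set by controls: 0 for no effect and ±100 for the full control effect.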 An outline of the steps:
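Kinase buffer: 20 mM Tris-HCl pH 7.6, 10 mM MgCl2, 1 mM DTT, 0.1 mM Na3VO4, 0.01% Tween-20; ATP 10 uM. Substrate biotin-GST-cJun(1-79), enzyme from activated HepG2 lysates. Detection by Ser73 phospho-antibody AlphaScreen.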
On the technique in general: Bead proximity is the source of the signal in Alpha formats.

Test [8] deals with 3',5'-cyclic-AMP phosphodiesterase 4B (Homo sapiens) (UniProt Q07343). The test is described as follows: qHTS Assay for Inhibitors of PDE-IV (AID 607; active = well fitted activation curve with a large enough effect in the main read-out, with a control signal flat, not every such curve was filed as active; note: % of control where 0% means no effect). The procedure, abridged:
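ACTOne HEK293 cells carry a modified cAMP-gated CNG channel and express endogenous PDE4; plated 1000 cells/well, compounds up to 22.9 uM final. Membrane-potential dye fluorescence (ex 535/em 590) was read; parental cells received 10 uM forskolin + 100 uM RO 20-1724.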

In test [9] the target is Ubiquitin carboxyl-terminal hydrolase 1 (Homo sapiens) (UniProt O94782). Nature of the test: Inhibitors of USP1/UAF1: Pilot qHTS (AID 504865; active = well fitted inhibition curve with a large enough effect;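 note: rhodamine fluorescence freed from ubiquitin-rhodamine substrate followed over time; top concentration of the series differs between compounds; % is set by controls: 0 for no effect and ±100 for the full control effect; nearly all actives have a fitted effect of over 35% in size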). An outline of the steps: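 USP1/UAF1 complex at 1 nM preincubated 15 min at room temperature with compound, then Ub-Rho substrate added at 150 nM final. Fluorescence (480/540 nm) read kinetically in 50 mM HEPES pH 7.8, 0.5 mM EDTA, 1 mM TCEP, 0.1 mg/ml BSA, 0.01% Tween-20.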
Sequence of Ubiquitin carboxyl-terminal hydrolase 1 (Homo sapiens) (O94782 whole entry, looked up): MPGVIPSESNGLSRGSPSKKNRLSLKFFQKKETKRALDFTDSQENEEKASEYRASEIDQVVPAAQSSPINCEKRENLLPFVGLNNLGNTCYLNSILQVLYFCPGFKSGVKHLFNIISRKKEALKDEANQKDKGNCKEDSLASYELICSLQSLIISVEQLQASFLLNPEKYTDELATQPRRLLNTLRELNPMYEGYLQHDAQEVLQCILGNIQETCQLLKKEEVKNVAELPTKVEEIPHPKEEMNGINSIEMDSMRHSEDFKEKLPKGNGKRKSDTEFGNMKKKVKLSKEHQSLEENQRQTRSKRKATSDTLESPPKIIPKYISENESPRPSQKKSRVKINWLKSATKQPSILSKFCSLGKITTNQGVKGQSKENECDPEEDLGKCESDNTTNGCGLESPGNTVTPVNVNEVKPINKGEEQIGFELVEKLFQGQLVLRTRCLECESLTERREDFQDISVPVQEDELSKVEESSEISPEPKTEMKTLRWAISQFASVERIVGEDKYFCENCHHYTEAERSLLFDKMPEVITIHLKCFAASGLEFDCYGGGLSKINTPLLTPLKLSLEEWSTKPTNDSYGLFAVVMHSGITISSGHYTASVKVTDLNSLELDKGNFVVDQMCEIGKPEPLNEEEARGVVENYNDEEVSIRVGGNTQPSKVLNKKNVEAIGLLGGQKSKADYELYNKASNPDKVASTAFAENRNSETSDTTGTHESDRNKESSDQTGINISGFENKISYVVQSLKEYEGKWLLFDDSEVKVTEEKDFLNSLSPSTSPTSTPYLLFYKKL

Sequence of Glucocorticoid receptor (Homo sapiens) (P04150 whole entry, looked up, the tested form may be a part): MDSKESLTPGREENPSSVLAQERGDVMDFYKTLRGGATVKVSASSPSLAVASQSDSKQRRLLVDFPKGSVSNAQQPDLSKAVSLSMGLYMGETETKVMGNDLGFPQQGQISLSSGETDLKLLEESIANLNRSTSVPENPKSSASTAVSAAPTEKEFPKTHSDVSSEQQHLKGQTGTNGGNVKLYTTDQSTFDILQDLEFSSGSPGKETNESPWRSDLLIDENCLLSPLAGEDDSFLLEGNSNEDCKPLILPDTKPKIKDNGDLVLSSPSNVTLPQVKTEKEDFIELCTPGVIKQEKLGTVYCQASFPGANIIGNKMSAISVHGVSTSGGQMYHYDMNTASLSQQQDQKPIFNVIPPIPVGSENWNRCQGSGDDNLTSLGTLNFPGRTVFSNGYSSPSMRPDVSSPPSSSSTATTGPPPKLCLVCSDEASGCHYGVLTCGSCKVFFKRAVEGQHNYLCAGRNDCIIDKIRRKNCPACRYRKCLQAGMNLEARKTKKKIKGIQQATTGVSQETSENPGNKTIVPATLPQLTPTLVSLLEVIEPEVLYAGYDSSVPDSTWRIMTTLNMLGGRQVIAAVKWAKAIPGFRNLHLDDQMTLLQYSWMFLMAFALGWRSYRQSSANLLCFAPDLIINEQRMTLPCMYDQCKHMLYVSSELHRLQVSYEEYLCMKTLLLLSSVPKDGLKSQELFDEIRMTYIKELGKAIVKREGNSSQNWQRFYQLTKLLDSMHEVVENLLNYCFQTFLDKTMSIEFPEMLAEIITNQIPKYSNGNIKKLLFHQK
Sequence of 3',5'-cyclic-AMP phosphodiesterase 4B (Homo sapiens) (Q07343 whole entry, looked up): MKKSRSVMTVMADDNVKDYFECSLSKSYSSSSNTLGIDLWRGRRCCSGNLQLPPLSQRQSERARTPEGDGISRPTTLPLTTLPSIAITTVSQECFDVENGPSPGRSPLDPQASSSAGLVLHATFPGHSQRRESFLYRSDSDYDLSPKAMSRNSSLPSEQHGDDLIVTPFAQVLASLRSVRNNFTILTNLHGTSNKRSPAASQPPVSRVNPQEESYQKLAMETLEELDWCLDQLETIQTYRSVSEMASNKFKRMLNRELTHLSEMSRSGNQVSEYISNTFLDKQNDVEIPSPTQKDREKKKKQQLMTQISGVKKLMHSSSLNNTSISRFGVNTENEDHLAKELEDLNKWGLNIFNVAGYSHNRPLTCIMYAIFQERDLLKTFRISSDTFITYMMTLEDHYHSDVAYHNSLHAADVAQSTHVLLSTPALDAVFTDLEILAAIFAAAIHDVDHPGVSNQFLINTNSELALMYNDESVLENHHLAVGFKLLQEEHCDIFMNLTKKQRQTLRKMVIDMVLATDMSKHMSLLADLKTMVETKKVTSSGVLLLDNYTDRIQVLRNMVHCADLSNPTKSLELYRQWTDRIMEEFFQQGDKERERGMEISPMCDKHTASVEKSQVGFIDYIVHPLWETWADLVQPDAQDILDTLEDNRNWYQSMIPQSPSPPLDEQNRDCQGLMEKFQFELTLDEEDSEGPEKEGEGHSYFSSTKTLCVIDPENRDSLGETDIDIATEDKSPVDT
Sequence of Cytochrome P450 1A2 (Homo sapiens) (P05177 whole entry, looked up): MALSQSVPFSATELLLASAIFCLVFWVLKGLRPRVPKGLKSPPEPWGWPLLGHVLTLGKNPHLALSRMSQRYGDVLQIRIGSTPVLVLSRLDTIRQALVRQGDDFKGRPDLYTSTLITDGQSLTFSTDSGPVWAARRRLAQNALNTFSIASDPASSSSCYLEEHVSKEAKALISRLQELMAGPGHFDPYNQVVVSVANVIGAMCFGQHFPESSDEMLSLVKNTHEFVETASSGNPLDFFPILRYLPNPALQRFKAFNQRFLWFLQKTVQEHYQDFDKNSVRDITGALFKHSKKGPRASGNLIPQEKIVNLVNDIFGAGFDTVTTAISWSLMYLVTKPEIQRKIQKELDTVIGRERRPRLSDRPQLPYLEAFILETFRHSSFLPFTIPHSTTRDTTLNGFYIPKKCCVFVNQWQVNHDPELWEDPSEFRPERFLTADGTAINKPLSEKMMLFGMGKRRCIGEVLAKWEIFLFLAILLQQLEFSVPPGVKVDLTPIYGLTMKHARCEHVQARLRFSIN

On to `COc1ccc(C[C@@H]2NC[C@H](O)[C@@H]2OC(C)=O)cc1`, for which the activity change, negative = inhibition is -118% [at 17.2 µM] (active) in [1] and -130% [at 17.2 µM] (active) in test [3]. Besides, the Potency entry in test [2], in test [7] and in test [9] was “inactive” in each case. For the same compound, the activity, negative = inhibition in test [4] is -101% [at 17.2 µM] (active). Also, the Potency in test [5] and in [6] was more than 20.6 µM each time. In addition, the call in test [8] was inactive.
